The structures appear in SMILES notation. Records with an inconclusive call do not appear. Where a call stands in place of a potency, no number is given. Activity calls are given as the source filed them. Calls come from the whole dose curve; as a rule, active = well fitted cell-killing curve with a large enough effect; inconclusive = small, poorly fitted or top-dose-only effect; inactive = no such curve, though single readings can be large or run the other way.
Potency is the fitted concentration of half-maximal effect.

This test in a line: qHTS of pediatric cancer cell lines to identify multiple opportunities for drug repurposing: Primary screen for Rh41 cells (AID 1347108). Note: nearly all actives have a fitted effect of over 70% in size. Conditions: Rh41 rhabdomyosarcoma viability, CellTiter-Glo luminescence, 48 h; series mostly up to 46 µM. The essentials: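 Quantitative HTS format: each compound titrated (MIPE 11 points from 0.78 nM, NPC 8 points from 0.59 nM) onto cells plated 5 hours earlier. After 48 h at 37 degrees C, CellTiter-Glo luminescence was recorded.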
`Cc1cc2c(cc1C1(c3ccc(C(=O)O)cn3)CC1)C(C)(C)CCC2(C)C`: the Potency result was “inactive”. In the case of `CC1(C)C(N(O)C(=O)Nc2ccc(Cl)cc2)N(c2ccc(Cl)cc2)C(=O)N1CC(=O)NN=CC=Cc1ccc([N+](=O)[O-])o1` (configuration not stated), the Potency was 14.8 µM (active). Consider `Cc1cccc(Nc2nc(N[C@@H]3CCCC[C@H]3N)ncc2C(N)=O)c1`, for which the Potency is 11.8 µM (active).

Regarding `NC1(C(=O)N[C@@H](CCO)c2ccc(Cl)cc2)CCN(c2ncnc3[nH]ccc23)CC1`, the Potency is 0.743 µM (active). With `COc1ccc(-c2oc3c(CC=C(C)C)c(O)cc(O)c3c(=O)c2O)cc1` the figure was 18.7 µM (active). In the case of `Cc1ccc(NC(=O)c2cccc(N(C)C)c2)cc1NC(=O)c1ccc(O)cc1`, the Potency was 2.96 µM (active). The value for `COc1cc2nc(-c3cc(F)ccc3O)nc(N[C@@H]3CNC[C@@H]3C(C)(C)O)c2cc1OC` was 23.5 µM (active); that for `COc1nccc(-c2c(-c3ccc(F)cc3)ncn2C2CCC(O)CC2)n1` (configuration not stated) was “inactive”. On to `COc1ccc(C=CC(=O)Nc2ccccc2C(=O)O)cc1OC`, for which the Potency entry was “inactive”. In the case of `N#CC(c1ccnc(NCCc2cccnc2)n1)c1nc2ccccc2s1` (configuration not stated), the Potency was 23.5 µM (active). With `COc1nccc(-c2c(-c3ccc(F)cc3)ncn2C2CCNCC2)n1`, the Potency entry was “inactive”.

With `COc1ccc(-c2cc3nccn3c(Nc3ncccc3C(N)=O)n2)cc1OC`, the Potency is 2.35 µM (active). Turning to `Cc1cc(-c2ncc(CC(=O)Nc3ccc(-c4cnccn4)cn3)cc2C)ccn1`, the Potency entry is “inactive”. With `CC[C@H](CC#N)OC(=O)N[C@@H](C)c1cccc(NC(=O)Nc2ccc(-c3cnco3)c(OC)c2)c1`, the Potency result is “inactive”. The value for `O=C(O)c1ccc(O)c2ncc(N3CCOCC3)cc12` was 18.7 µM (active); that for `O=C1NC(=O)C(=Cc2ccc(-c3ccc(F)cc3O)o2)S1` was “inactive”; that for `CC[C@H](C)n1cc(C)c2c(C(=O)NCc3c(C)cc(C)[nH]c3=O)cc(-c3ccc(N4CCNCC4)nc3)cc21` was 18.7 µM (active).

Turning to `Cn1c(=O)c(Oc2ccc(F)cc2F)cc2cnc(NC3CCOCC3)nc21`, the Potency result was “inactive”.

Take `O=C1C(c2c(O)[nH]c3ccccc23)=Nc2ccccc21`: the Potency entry was “inactive”. Consider `OC[C@H]1O[C@@H](Oc2ccc(O)cc2)[C@H](O)[C@@H](O)[C@H]1O`, for which the Potency entry is “inactive”. As to `CCN1CCN(c2ccc(Nc3cc(N(C)C(=O)Nc4c(Cl)c(OC)cc(OC)c4Cl)ncn3)cc2)CC1`, the Potency entry was “inactive”.

`CC(=O)Nc1cccc(-n2c(=O)n(C3CC3)c(=O)c3c(Nc4ccc(I)cc4F)n(C)c(=O)c(C)c32)c1`: the Potency entry is “inactive”.

For the compound `OC1CCC(Nc2ncc3nc(Nc4c(F)cc(F)cc4F)n([C@@H]4CCOC4)c3n2)CC1` (some centres not stated), the Potency entry is “inactive”. With `CC(=O)NCCC(=O)N[C@@H](CCC(N)=O)C(=O)N[C@@H](CO)C(=O)N[C@@H](CCC(N)=O)C(=O)N[C@@H](CCC(N)=O)C(=O)N[C@H](C(=O)N[C@@H](Cc1ccccc1)C(=O)N[C@]1(C)CCCCCCC=CCCC[C@@](C)(C(=O)N[C@@H](CCC(N)=O)C(=O)N[C@@H](CC(N)=O)C(N)=O)NC(=O)[C@H](CC(C)C)NC(=O)[C@H](CC(C)C)NC(=O)[C@@H](CCCNC(=N)N)NC(=O)[C@H](Cc2c[nH]c3ccccc23)NC(=O)[C@H](CC(C)C)NC(=O)[C@H](CC(N)=O)NC1=O)[C@H](C)O`, the Potency is 18.7 µM (active).

`O=C(NCCCCN1CCOCC1)c1cc2ccccc2o1`: the Potency result is “inactive”. As to `CC(C)N(CCCNC(=O)Nc1ccc(C(C)(C)C)cc1)C[C@H]1O[C@@H](n2cc(Br)c3c(N)ncnc32)[C@H](O)[C@H]1O`, the Potency is 18.7 µM (active).

Consider `C=CCc1cccc(C=NNC(=O)CN2CCN(Cc3ccccc3)CC2)c1O`, for which the Potency is 18.7 µM (active).

For the compound `CCN(CC)CCCCNc1nc2cc(Cl)c(Cl)cc2nc1-c1ccc(-c2cccs2)s1`, the Potency is 23.5 µM (active). In the case of `CN(C)N=Nc1nc[nH]c1C(N)=O`, the Potency result is “inactive”.

On to `Cc1cnc(CNC(=O)c2c(=O)c3ccc(N4CCCN(C)CC4)nc3n3c2sc2ccccc23)cn1`, for which the Potency entry is “inactive”. Consider `CNc1nc(Nc2ccc(C(=O)N3CCOCC3)cc2OC)ncc1Cl`, for which the Potency entry is “inactive”. With `CC(C)[C@H](O)C(=O)N[C@@H](C)C(=O)N[C@@H]1C(=O)N(C)CCc2ccccc21` the entry was “inactive”; with `Nc1ncnc2c1c(-c1cccc(OCc3ccccc3)c1)cn2C1CC(CN2CCC2)C1` (configuration not stated), 2.96 µM (active).

As for `O=C(O)CCC=CCC[C@@H]1[C@H](N2CCCCC2)[C@@H](O)C[C@@H]1OCc1ccc(-c2ccccc2)cc1`, the Potency is 18.7 µM (active). Regarding `CN1CCN(c2cccc(Nc3nc4c(-c5ccc(S(C)(=O)=O)cc5)cccn4n3)c2)CC1`, the Potency was 18.7 µM (active). Take `COc1cc2ncn(-c3cc(OCc4ccccc4S(C)(=O)=O)c(C#N)s3)c2cc1OC`: the Potency entry was “inactive”. For the compound `NS(=O)(=O)c1ccc(Nc2nc(OCC3CCCCC3)c3[nH]cnc3n2)cc1`, the Potency entry was “inactive”.

These data come from PubChem BioAssay (NCATS).
